High-throughput results (PubChem)
An excerpt weighted towards active compounds, which were near 2.2% of everything screened.
RTF Ca sens inh: cardiac RTF calcium desensitization. P19429+P45379. IANBD-labeled cardiac RTF, Ca2+ fluorescence. inhibition, % at 7.15 µM. 340,000 tested, 0.12% active;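 active means inhibition above the mean inhibition of all tested compounds plus 3 SD, cut at about 17% in these data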;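 further: assay run at fixed EC70 calcium of 1.6 mM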
CRFBP-R2 block: CRF-BP/CRF-R2 complex antagonism | HEK293 CRF-R2/CRF-BP, CRF-induced calcium fluorescence | inhibition, % at 11.8 µM | 350,000 tested, 0.59% active;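 active means inhibition of the ligand-induced calcium signal above about 50% at the single tested concentration, limit read from the data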
RTF Ca sens act: cardiac RTF calcium sensitization | IANBD-labeled TnC RTF fluorescence at EC20 calcium; 0% EC20 calcium, 100% full calcium | activation, % at 7.2 µM | 340,000 tested, 0.24% active | AID 493008;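 active means activation above the mean over all tested compounds plus 3 SD, cut at about 30% in these data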;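 further: rise in fluorescence read as greater calcium sensitivity of cardiac thin filaments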
Myeloid diff 2: promotes myeloid progenitor differentiation; ER-HoxA9 myeloid progenitors, lysozyme-GFP differentiation, flow cytometry; calls only at 10 µM; 360,000 tested, 1% active; AID 624256;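 active means normalized GFP-positive differentiation at or above the plate's own cutoff, the solvent-only control mean plus 3 SD; inconclusive means no clear call, values can overlap the other calls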;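 further: cells exposed to compound for four days before flow analysis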
CRFBP-R2 agonist: CRF-BP/CRF-R2 complex agonism | HEK293 CRF-R2/CRF-BP, calcium dye fluorescence (FLIPR); percent of saturating CRF peptide response | activation, % at 13.2 µM | 350,000 tested, 0.46% active | AID 588473;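 active means activation of at least 50%, plus an integration ratio under a set limit after plate pattern correction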;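 further: plate controls were neutral control wells without compound for no effect and CRF at EC100 for full effect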
Numbers without * were called inactive; i = inactive; u = inconclusive; x = no result shown; + = active, no number; ! = not active in a repeat.

SMILES | RTF Ca sens inh | CRFBP-R2 block | RTF Ca sens act | Myeloid diff 2 | CRFBP-R2 agonist
COc1ccc(O)c(-c2cc(-c3ccc(F)cc3)n[nH]2)c1 | 3 | 7 | 3 | i | 1
Cc1cc2c(cc1S(=O)(=O)N1CCN(c3ccccc3)CC1)OCCN2C | 0 | 12 | 6 | i | 3
CCCN(CCC)C(=O)Cn1c(=O)c2ccccc2n2c(=S)sc(-c3ccccc3C)c12 | 5 | -178 | 0 | i | 40
CCN(CC)CCNC(=O)c1ccc(NC(C)=O)cc1 | 7 | 4 | 8 | +! | -1
O=C(CSc1nccc(=O)[nH]1)NCc1ccc(Cl)cc1 | -6 | 21 | 2 | i | 2
COc1ccc(NC(=S)NCc2cccnc2)cc1OC | -14 | 4 | 12 | i | 0
Cc1cccnc1NC(=O)C(C)Oc1ccccc1 (stereo not drawn) | -8 | 80* | 1 | i | 0
COC(=O)C(=Cc1ccccc1[N+](=O)[O-])C(=O)OC | 1 | -5 | 1 | i | 7
COc1cccc(N2CCN(C(=O)CN3C(=O)NC(C)(c4ccc5ccccc5c4)C3=O)CC2)c1 (stereo not drawn) | -11 | -9 | -3 | i | 1
COCc1ccc(CN2CCC(C(=O)Nc3cccc(-c4cscn4)c3)CC2)o1 | -15 | 90* | -5 | i | 2
O=C(NNC(=O)c1ccc(NC(=O)c2ccccc2)cc1)Nc1ccccc1 | -10 | -14 | 7 | + | 3
COc1cccc(C(=O)NN2c3ccccc3CCc3ccccc32)c1 | -1 | -12 | 12 | + | 0
CCSc1nnc(-c2sc3nnc(-c4ccccc4)c(-c4ccccc4)c3c2N)o1 | -31 | -38 | 83* | + | 116*
CC(=O)Nc1cc[n+](C(C)C(=O)c2ccccc2)cc1 (stereo not drawn) | 3 | -6 | -9 | i | 0
O=C(Nc1cc(S(=O)(=O)N2CCCC2)ccc1OCC(F)(F)F)c1ccncc1 | x | -15 | x | i | 0
COc1cc2ncnc(NCc3cccc(Cl)c3)c2cc1OC | -5 | -10 | 1 | + | -2
O=C(CCc1ccccc1)N/N=C/c1cccc(O)c1 | -1 | -1 | 2 | i | 0
Cc1cccc(Cc2c(C)nc3c(C(=O)NCc4ccco4)cnn3c2C)c1 | -10 | 36 | 10 | + | -2
CCOc1ccccc1Oc1cn[nH]c1-c1ccc(OCC(=O)NN)cc1O | -2 | -8 | 3 | + | -1
CN(N)c1nc(C(F)(F)F)nc2ccccc12 | 1 | 29 | -2 | + | -2
O=C(Cc1cn2ccsc2n1)NCc1ccccc1 | 4 | -14 | 0 | i | -1
CCC(C)(C)NC(=O)C1CCCN(S(=O)(=O)c2ccc3c(c2)CC(C)N3C(=O)C2CC2)C1 (stereo not drawn) | -10 | -14 | -4 | i | -1
CC1(C)C(=O)OC(c2cccn2-c2ccc([N+](=O)[O-])cc2)C(C)(C)C1=O (stereo not drawn) | -2 | 32 | 3 | i | -2
Cc1cc(=O)n2c(n1)NC(Nc1cccc(C)c1C)=NC2c1ccccc1 (stereo not drawn) | -4 | 11 | -5 | i | -1
O=C(CCC(=O)n1ncc2ccccc21)N1CCCCC1 | -3 | 28 | -1 | + | -5
SMILES | RTF Ca sens inh | CRFBP-R2 block | RTF Ca sens act | Myeloid diff 2 | CRFBP-R2 agonist
O=C1C(=Cc2ccncc2)CCCc2ccccc21 | x | 70* | x | i | -2
COC(=O)c1ccc(C(=O)N=c2sccn2C)cc1 | -46 | -2 | 0 | i | 1
O[C@H]1C[C@H](c2ccccc2)N(CC2CCCCC2)C[C@@H]1n1cc(-c2ccc(F)cc2)nn1 | x | -7 | x | i | 4
CCSC1=N/C(=C\C=C2/Oc3ccccc3N2CC)C(=O)S1 | -46 | -69 | 39* | + | 42
C#CCOCCOCCOCCNc1nc(N2CCN(C(=O)[C@H]([C@@H](C)O)n3cc(CCCCN)nn3)CC2)nc(N2CCN(C(=O)[C@H](CCCCN)n3cc(CCCC)nn3)CC2)n1 | -13 | 2 | -1 | + | 0
Cc1ccc(-c2csc3ncnc(Nc4ccc(C(=O)O)cc4)c23)cc1 | -15 | 14 | -2 | i | 2
CCN(Cc1nc2ccccc2c(=O)[nH]1)Cc1nc2cc(OC)c(OC)cc2c(=O)[nH]1 | 0 | -1 | -1 | i | 0
CN1CCN(c2nc3c(c(=O)[nH]c(=O)n3C)n2Cc2cccc(Br)c2)CC1 | -6 | 5 | 0 | i | -2
Cc1ccc(S(=O)(=O)c2nc(S(C)(=O)=O)sc2N2CCCCC2C)cc1 (stereo not drawn) | -6 | -13 | 0 | + | 0
CC(C)NS(=O)(=O)c1ccc(NC(=O)C(C)Oc2ccc(C(=O)c3ccccc3)cc2)cc1 (stereo not drawn) | -11 | -115 | 2 | i | 162*
CCN1/C(=C/c2cc[n+](C)cc2)C=Cc2cc(C)ccc21 | -2 | -3 | 9 | + | 0
CC(C)CN1Cc2ccccc2Oc2cc(Br)ccc2S1(=O)=O | -1 | -25 | -3 | i | -2
Nc1c(S(=O)(=O)c2ccccc2)c2nc3ccccc3nc2n1Cc1ccco1 | -40 | -77 | 22 | i | 65*
CC(C)[C@H](NC(=O)[C@@H]1Cc2ccccc2CN1)C(=O)NC1CCCCC1 | 1 | -1 | 3 | i | -2
COc1ccc(/C=N/n2c(-c3n[nH]c4c3CCC4)n[nH]c2=S)cc1 | -5 | 100* | 5 | i | -1
O=[N+]([O-])c1ccc(-c2cn3nc(-c4ccccc4)c(-c4ccccc4)nc3n2)cc1 | x | -48 | x | i | 66*
CC(=O)N1CC2(CC(c3ccc(Cl)cc3Cl)=NO2)CN1c1cccc(Cl)c1 (stereo not drawn) | x | 0 | x | i | 1
N#CC1=C(N)OC2=C(C(=O)CCC2)C1c1ccccc1 (stereo not drawn) | -8 | -12 | -2 | i | -1
COc1ccc(CN(C(=O)CSc2nnc(-c3c[nH]c4ccccc34)o2)c2ccc(F)cc2)cc1OC | -4 | -14 | -1 | x | 3
C/C(=N\NC(=O)c1cc(Cl)ccc1O)c1ccc(Br)s1 | -8 | 52* | 1 | i | 31
N#CC1=C(N)OC2=C(CC/C2=C\c2ccccc2)C1c1ccccc1 (stereo not drawn) | -221 | -349 | 127* | i | 300*
CC(c1ccccc1C(O)(c1ccccc1)c1ccccc1)N(C)C (stereo not drawn) | 0 | -63 | -3 | i | 93*
COc1cc(/C=C2/SC(=S)N(CC(=O)NNC(=O)c3ccc(F)cc3)C2=O)cc(OC)c1OC | x | 7 | x | i | 6
Cn1ccsc1=NC(=O)c1ccc(OC(F)(F)F)cc1 | -4 | -13 | -7 | i | 0
O=C(CN1CCOCC1)Nc1ccccc1Sc1ccc(Cl)cc1 | 9 | -37 | -5 | i | 2
CC(=O)Oc1ccc(/C=N/NC2=NS(=O)(=O)c3ccccc32)cc1 | -8 | 12 | 3 | i | 0
CCOC(=O)C1=C(O)c2ccccc2C(=O)/C1=C\c1ccc(CC)cc1 | -11 | -116 | -3 | + | 23
CCOc1ccc(NC(=O)CSc2ccc3nnc(-c4cccnc4)n3n2)cc1 | 2 | 125* | -4 | i | 1
